Experimental data reported in PubChem BioAssay (EPA / NIEHS).
The source made the active and inactive calls. How the source made its calls: active means hit-call score of the fitted dose curve at least 0.9, where 1 is the maximum; inactive means score below 0.9.

What was measured:
Details in all cases: mRNA level, 48 h; actives raise or lower the signal
[1] = read-out: adenosine kinase (ADK) gene, ADK (gene 132); assay: LTEA_HepaRG_ADK: Life Technologies and Expression Analysis (LTEA) Assay for adenosine kinase (ADK) gene using HepaRG (AID 2283471)
Method in brief: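 Read-out is ADK transcript level measured by qRT-PCR and normalised to three housekeeping genes. Cells are human HepaRG, dosed for 48 h at up to 100 uM in 0.5% DMSO. Gain or loss of signal is fitted against DMSO controls.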

[2] = read-out: Alpha-fetoprotein (AFP) gene, AFP (gene 174); assay: LTEA_HepaRG_AFP: Life Technologies and Expression Analysis (LTEA) Assay for Alpha-fetoprotein (AFP) gene using HepaRG (AID 2283472)
Method in brief: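 qRT-PCR (Fluidigm TaqMan) readout of AFP transcript, normalized to three housekeeping genes, fitted bidirectionally against 0.5% DMSO baseline. HepaRG cells received chemicals for 48 h in serum-free induction medium, top concentration 100 uM, half-log steps.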

[3] = read-out: BCL2L11 (gene 10018); assay: LTEA_HepaRG_BCL2L11: Life Technologies and Expression Analysis (LTEA) Assay for Bcl-2 (BCL2L11) gene using HepaRG (AID 2283473)
Method in brief: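 Differentiated human HepaRG cells in serum-free induction medium were exposed in duplicate for 48 h to eight concentrations (top 100 uM, half-log steps, 0.5% DMSO). BCL2L11 mRNA was quantified by TaqMan qRT-PCR, normalized to ACTB/GAPDH/POLR2A, bidirectional fit versus DMSO.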

[4] = read-out: Apolipoprotein A-V (APOA5) gene, APOA5 (gene 116519); assay: LTEA_HepaRG_APOA5: Life Technologies and Expression Analysis (LTEA) Assay for Apolipoprotein A-V (APOA5) gene using HepaRG (AID 2283474)
Method in brief: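 Differentiated human HepaRG cells were exposed in duplicate for 48 h to eight half-log concentrations from 100 uM in 0.5% DMSO. APOA5 mRNA was quantified by TaqMan qRT-PCR, normalized to ACTB, GAPDH and POLR2A, and fitted bidirectionally against DMSO.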

[5] = read-out: Apoptosis regulator Bcl-2 (Homo sapiens) (UniProt P10415); assay: LTEA_HepaRG_BCL2: Life Technologies and Expression Analysis (LTEA) Assay for Bcl-2 gene using HepaRG (AID 2283475)
Method in brief: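 qRT-PCR read-out (Fluidigm TaqMan) of BCL2 transcript, normalised to three housekeeping genes, after 48 h chemical exposure of HepaRG cells; 8-point half-log series, top 100 uM, 0.5% DMSO vehicle. Gain or loss of signal fitted relative to DMSO baseline.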

[6] = read-out: Bcl-2 (BID) gene, BID (gene 637); assay: LTEA_HepaRG_BID: Life Technologies and Expression Analysis (LTEA) Assay for Bcl-2 (BID) gene using HepaRG (AID 2283476)
Method in brief: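 HepaRG, 48 h exposure, 8-pt half-log series, top 100 uM, 0.5% DMSO vehicle, duplicates. Readout: BID mRNA by TaqMan qRT-PCR; housekeeping-normalized; bidirectional curve fit vs DMSO baseline.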

[7] = read-out: Caspase-3 (Homo sapiens) (UniProt P42574); assay: LTEA_HepaRG_CASP3: Life Technologies and Expression Analysis (LTEA) Assay for cysteine-aspartic acid protease (CASP3) using HepaRG (AID 2283477)
Method in brief: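 Differentiated human HepaRG cells in serum-free induction medium were exposed 48 h to 8-point half-log concentrations from 100 uM (0.5% DMSO vehicle). CASP3 mRNA was measured by qRT-PCR, normalised to ACTB, GAPDH and POLR2A, with bidirectional fitting against DMSO.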

[8] = read-out: Cytochrome P450 (CYP24A1), CYP24A1 (gene 1591); assay: LTEA_HepaRG_CYP24A1: Life Technologies and Expression Analysis (LTEA) Assay for Cytochrome P450 (CYP24A1) using HepaRG (AID 2283478)
Method in brief: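 Differentiated HepaRG cells, pre-cultured 48 h, were exposed in duplicate for 48 h in serum-free induction medium to 8 half-log concentrations (top 100 uM, 0.5% DMSO). CYP24A1 mRNA was quantified by TaqMan qRT-PCR, normalized to ACTB/GAPDH/POLR2A, fitted bidirectionally versus DMSO.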

[9] = read-out: Cytochrome P450 (CYP1A2), CYP1A2 (gene 1544); assay: LTEA_HepaRG_CYP1A2: Life Technologies and Expression Analysis (LTEA) Assay for Cytochrome P450 (CYP1A2) using HepaRG (AID 2283479)
Method in brief: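 Differentiated human HepaRG cells in serum-free induction medium were exposed in duplicate for 48 h to 8-point half-log concentrations up to 100 uM in 0.5% DMSO. CYP1A2 mRNA measured by qRT-PCR, normalized to ACTB, GAPDH, POLR2A; bidirectional fit vs DMSO.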

[10] = read-out: cysteine-aspartic acid protease (CASP8), CASP8 (gene 841); assay: LTEA_HepaRG_CASP8: Life Technologies and Expression Analysis (LTEA) Assay for cysteine-aspartic acid protease (CASP8) using HepaRG (AID 2283480)
Method in brief: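 CASP8 transcript measured by TaqMan qRT-PCR with ACTB/GAPDH/POLR2A normalization, after 48 h chemical exposure of HepaRG cells in serum-free induction medium. Eight concentrations, top 100 uM, half-log steps, 0.5% DMSO vehicle; fits in both directions versus DMSO.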

[11] = read-out: Cytochrome P450 (CYP2B6), CYP2B6 (gene 1555); assay: LTEA_HepaRG_CYP2B6: Life Technologies and Expression Analysis (LTEA) Assay for Cytochrome P450 (CYP2B6) using HepaRG (AID 2283481)
Method in brief: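 Differentiated HepaRG cells, serum-free induction medium, exposed 48 h in duplicate to 8-point half-log concentrations from 100 uM in 0.5% DMSO. CYP2B6 mRNA by qRT-PCR, normalized to ACTB, GAPDH, POLR2A; bidirectional fit versus DMSO.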

[12] = read-out: Cytochrome P450 2C19 (Homo sapiens) (UniProt P33261); assay: LTEA_HepaRG_CYP2C19: Life Technologies and Expression Analysis (LTEA) Assay for CYP2C19 using HepaRG (AID 2283482)
Method in brief: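 Differentiated human HepaRG cells were exposed for 48 h in serum-free induction medium to 8 concentrations (top 100 uM, half-log steps, 0.5% DMSO). CYP2C19 mRNA was measured by qRT-PCR, normalized to ACTB/GAPDH/POLR2A, and fitted bidirectionally against DMSO.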

[13] = read-out: CYP2C8 (gene 1558); assay: LTEA_HepaRG_CYP2C8: Life Technologies and Expression Analysis (LTEA) Assay for CYP2C8 using HepaRG (AID 2283483)
Method in brief: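 CYP2C8 expression measured by TaqMan qRT-PCR and normalized to three housekeeping genes. HepaRG cultures were treated for 48 h with an eight-point half-log series topping at 100 uM, vehicle 0.5% DMSO, duplicates; fitted both directions against DMSO.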

[14] = read-out: CYP2C9 (gene 1559); assay: LTEA_HepaRG_CYP2C9: Life Technologies and Expression Analysis (LTEA) Assay for CYP2C9 using HepaRG (AID 2283484)
Method in brief: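 CYP2C9 transcript level, quantified by TaqMan qRT-PCR against three housekeeping genes, was fitted bidirectionally relative to 0.5% DMSO. HepaRG cultures were treated 48 h, in duplicate, at eight half-log concentrations topping at 100 uM.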

[15] = read-out: CYP2E1 (gene 1571); assay: LTEA_HepaRG_CYP2E1: Life Technologies and Expression Analysis (LTEA) Assay for CYP2E1 using HepaRG (AID 2283485)
Method in brief: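 CYP2E1 transcript was measured by TaqMan qRT-PCR in human HepaRG cultures after 48 h chemical exposure (top 100 uM, half-log steps, 0.5% DMSO vehicle). Housekeeping-gene normalization; gain or loss fitted relative to DMSO baseline.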

[16] = read-out: CYP4A11 (gene 1579); assay: LTEA_HepaRG_CYP4A11: Life Technologies and Expression Analysis (LTEA) Assay for CYP4A11 using HepaRG (AID 2283486)
Method in brief: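 Differentiated HepaRG cells, serum-free induction medium, exposed 48 h in duplicate to 8-point half-log series from 100 uM in 0.5% DMSO. CYP4A11 mRNA measured by qRT-PCR, normalized to ACTB, GAPDH, POLR2A; bidirectional fit versus DMSO.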

[17] = read-out: Cytochrome P450 3A4 (Homo sapiens) (UniProt P08684); assay: LTEA_HepaRG_CYP3A4: Life Technologies and Expression Analysis (LTEA) Assay for CYP3A4 using HepaRG (AID 2283487)
Method in brief: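 HepaRG, 48 h exposure, 8-pt CRC from 100 uM (half-log), 0.5% DMSO, duplicates; serum-free induction medium. Readout: CYP3A4 mRNA, qRT-PCR, ACTB/GAPDH/POLR2A normalization. Bidirectional fit vs DMSO.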

[18] = read-out: DNA damage-inducible transcript 3 (DDIT3), DDIT3 (gene 1649); assay: LTEA_HepaRG_DDIT3: Life Technologies and Expression Analysis (LTEA) Assay for DNA damage-inducible transcript 3 (DDIT3) using HepaRG (AID 2283488)
Method in brief: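 qRT-PCR readout (Fluidigm TaqMan), housekeeping-normalized to ACTB, GAPDH, POLR2A. HepaRG cells, 48 h exposure, 8-point half-log series from 100 uM in 0.5% DMSO, duplicates. Gain or loss of signal fitted against DMSO baseline.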

[19] = read-out: Pro-epidermal growth factor (Homo sapiens) (UniProt P01133); assay: LTEA_HepaRG_EGF: Life Technologies and Expression Analysis (LTEA) Assay for Epidermal growth factor (EGF) using HepaRG (AID 2283489)
Method in brief: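 Differentiated human HepaRG cells, plated 48 h then switched to serum-free induction medium, were exposed for 48 h to test chemicals (8-point half-log series, top 100 uM, 0.5% DMSO). EGF mRNA was quantified by qRT-PCR, normalized to ACTB, GAPDH, POLR2A.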

[20] = read-out: Early growth response protein 1 (EGR1) transcription factor, EGR1 (gene 1958); assay: LTEA_HepaRG_EGR1: Life Technologies and Expression Analysis (LTEA) Assay for Early growth response protein 1 (EGR1) transcription factor using HepaRG (AID 2283490)
Method in brief: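 EGR1 transcript levels quantified by qRT-PCR (Fluidigm arrays) against three housekeeping genes after 48 h chemical exposure of HepaRG cells. Eight-point half-log series topping at 100 uM, 0.5% DMSO vehicle, analyzed for gain or loss.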

Measured: AC50

Chain of Cytochrome P450 2C19 (Homo sapiens) (P33261 whole entry, looked up): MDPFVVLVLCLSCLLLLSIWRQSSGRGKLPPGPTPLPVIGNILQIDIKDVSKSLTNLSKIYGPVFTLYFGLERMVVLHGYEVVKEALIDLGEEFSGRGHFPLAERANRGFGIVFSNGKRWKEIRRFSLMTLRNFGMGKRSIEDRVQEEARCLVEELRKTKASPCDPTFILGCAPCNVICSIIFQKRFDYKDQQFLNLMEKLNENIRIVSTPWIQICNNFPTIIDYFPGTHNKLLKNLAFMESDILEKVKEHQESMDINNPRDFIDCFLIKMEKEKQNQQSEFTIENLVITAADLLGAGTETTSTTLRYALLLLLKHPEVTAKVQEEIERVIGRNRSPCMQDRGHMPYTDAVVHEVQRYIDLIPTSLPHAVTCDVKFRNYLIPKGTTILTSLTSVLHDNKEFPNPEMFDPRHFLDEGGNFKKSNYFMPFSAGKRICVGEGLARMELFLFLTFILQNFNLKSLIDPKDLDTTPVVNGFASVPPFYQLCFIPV
Chain of Cytochrome P450 3A4 (Homo sapiens) (P08684 whole entry, looked up): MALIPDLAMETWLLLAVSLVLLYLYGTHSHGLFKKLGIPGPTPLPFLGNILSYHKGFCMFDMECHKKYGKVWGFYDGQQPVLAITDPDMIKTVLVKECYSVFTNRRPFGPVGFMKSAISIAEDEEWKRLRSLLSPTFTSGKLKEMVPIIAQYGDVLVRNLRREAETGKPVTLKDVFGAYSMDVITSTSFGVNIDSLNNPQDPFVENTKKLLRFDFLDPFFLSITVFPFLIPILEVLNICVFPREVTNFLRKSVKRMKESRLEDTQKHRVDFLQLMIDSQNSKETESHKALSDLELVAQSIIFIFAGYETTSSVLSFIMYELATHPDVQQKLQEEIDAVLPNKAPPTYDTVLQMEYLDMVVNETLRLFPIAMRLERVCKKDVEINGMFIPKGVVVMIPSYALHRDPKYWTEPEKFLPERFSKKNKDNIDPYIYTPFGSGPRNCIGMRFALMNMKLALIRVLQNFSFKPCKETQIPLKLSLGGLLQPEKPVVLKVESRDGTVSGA
Chain of Caspase-3 (Homo sapiens) (P42574 whole entry, looked up): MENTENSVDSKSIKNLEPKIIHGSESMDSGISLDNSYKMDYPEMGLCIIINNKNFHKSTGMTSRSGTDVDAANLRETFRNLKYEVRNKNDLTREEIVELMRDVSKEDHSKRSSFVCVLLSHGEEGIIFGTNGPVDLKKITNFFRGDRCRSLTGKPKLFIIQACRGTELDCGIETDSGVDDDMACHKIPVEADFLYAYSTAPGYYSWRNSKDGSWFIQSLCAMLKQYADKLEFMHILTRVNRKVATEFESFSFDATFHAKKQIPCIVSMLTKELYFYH
Chain of Apoptosis regulator Bcl-2 (Homo sapiens) (P10415 whole entry, looked up): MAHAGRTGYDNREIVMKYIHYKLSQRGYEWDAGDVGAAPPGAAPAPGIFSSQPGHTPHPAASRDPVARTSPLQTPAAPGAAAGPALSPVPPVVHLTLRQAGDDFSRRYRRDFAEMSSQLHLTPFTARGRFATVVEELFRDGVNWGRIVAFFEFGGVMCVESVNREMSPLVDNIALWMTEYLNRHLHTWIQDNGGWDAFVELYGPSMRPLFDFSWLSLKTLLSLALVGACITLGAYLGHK

NC(=Nc1ccccc1)Nc1ccccc1
active: [2] 70.9 µM | [9] 50 µM | [18] 27.6 µM
inactive: all other assays above

O=C(O)CN(CC(=O)O)CC(=O)O
active: [9] 45.8 µM
not listed: [11]
inactive: all other assays above

O=C1c2c(O)cccc2Cc2cccc(O)c21
active: [9] 18.2 µM
inactive: all other assays above

CCCCCCCC(=O)OC
active: [13] 12 µM
inactive: all other assays above

Cc1c(C)c2c(c(C)c1O)CCC(C)(COc1ccc(CC3SC(=O)NC3=O)cc1)O2 (stereo not given)
active: [2] 25 µM | [3] 90.1 µM | [9] 15.8 µM | [15] 25.6 µM | [16] 27.5 µM | [20] 88.3 µM
not listed: [11] | [12] | [17]
inactive: all other assays above

O=C1CCCCC1
not listed: [13]
inactive: all other assays above
